Compound activity deposited in PubChem BioAssay by several laboratories.
CYP2C19 inhib – blocks human cytochrome P450 2C19. CYP2C19 Supersomes, luciferin-H EGE luminescence, 30 min. actives 21% (n = 96,000). P33261. inhibition, % at 5 µM;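 active = CYP2C19 inhibition above a set limit at 5 µM in the primary screen, cut at about 50% in these data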;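 note: plate controls were negative control wells for no effect and 2.5 mM tranylcypromine positive control for full effect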
D1 allo mod – allosteric modulators of human D1 dopamine receptor | P21728 | HEK293 D1, CRE-luciferase, dopamine EC30 potentiation; actives deviate in either direction | B-score at 10 µM | actives 5.9% (n = 58,000) | AID 641;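 active = luminescence count or its row- and column-corrected plate score outside the 99.7% band of the plate's sample wells, on either side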
CYP2C19 act – increases human CYP2C19 enzyme activity; AID 1025; 96,000 tested, under 10 active; activation factor at 5 µM; P33261; recombinant CYP2C19, luciferin-H EGE luminescence; hits give high values; 0 = fully inhibited enzyme, 1 = untreated enzyme;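 active = activation factor of at least 2 at 5 µM in the primary screen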;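 note: 0 = wells with 2.5 mM tranylcypromine and 1 = vehicle-only wells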
CYP2C9 activ – activators of human CYP2C9. activation factor at 5 µM. actives 1.4% (n = 96,000). recombinant CYP2C9, luciferin-H conversion, luminescence; hits give high values; factor 1 = untreated enzyme, 0 = blocked. P11712. AID 1024;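 active = activation factor of 2 or more for CYP2C9 at a 5 µM dose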;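 note: 0 = sulfaphenazole-blocked wells and 1 = vehicle-only wells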
Target sequence (P11712 whole entry, looked up): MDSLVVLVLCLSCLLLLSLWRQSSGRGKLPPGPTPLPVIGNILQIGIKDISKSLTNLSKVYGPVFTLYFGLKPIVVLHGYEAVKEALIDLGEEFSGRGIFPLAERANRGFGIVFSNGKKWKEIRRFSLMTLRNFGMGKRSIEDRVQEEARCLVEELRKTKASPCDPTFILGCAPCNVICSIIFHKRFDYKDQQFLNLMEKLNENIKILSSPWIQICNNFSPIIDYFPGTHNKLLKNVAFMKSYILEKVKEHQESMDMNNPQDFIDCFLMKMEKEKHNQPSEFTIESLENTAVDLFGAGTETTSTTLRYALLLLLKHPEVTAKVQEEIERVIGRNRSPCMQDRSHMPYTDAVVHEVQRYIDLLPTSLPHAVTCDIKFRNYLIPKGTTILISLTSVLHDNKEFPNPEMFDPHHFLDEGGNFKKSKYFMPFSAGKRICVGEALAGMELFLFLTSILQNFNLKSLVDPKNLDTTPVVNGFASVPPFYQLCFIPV
CYP2C9 inhib – inhibitors of human CYP2C9; P11712; CYP2C9 Supersomes, luciferin-H conversion, luminescence; inhibition, % at 5 µM; actives 20% (n = 96,000); AID 777;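 active = blocking of liver enzyme CYP2C9 beyond about 50% at 5 µM, limit read from the data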
hDAT+cocaine – modulates human dopamine transporter uptake under cocaine; Q01959; LLC-PK1 hDAT cells, [14C]-dopamine uptake with cocaine IC80; actives deviate in either direction; B-score at 10 µM; actives 1.3% (n = 110,000);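 active = Z score or B-score, a plate-position-corrected score, falls beyond the plate's 99.7% confidence bounds, in either direction; inactive = both scores lie inside the 99.7% bounds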;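 note: scored against the spread of the other compound wells on the same plate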
Starred values were filed as active, the others as inactive; x = no result shown. An excerpt weighted towards active compounds, which were near 28% of everything screened.

SMILES | CYP2C19 inhib | D1 allo mod | CYP2C19 act | CYP2C9 activ | CYP2C9 inhib | hDAT+cocaine
OCC(O)C(O)C(O)C(O)C1NCCS1 (configuration not stated) | -10 | x | 1.1 | 1 | -5 | -0.84
CC1CCCCN1C(=O)/C(=C\c1ccccc1)c1ccccc1 (configuration not stated) | 49 | x | 0.5 | 0.2 | 84* | 1.7
O=C(Nc1ccccc1C(=O)O)c1ccc(Cl)c(S(=O)(=O)N2CCOCC2)c1 | -10 | -0.047 | 1.1 | 0.2 | 75* | 1.9
COC(=O)c1ccc(COC(=O)CCc2nc(-c3ccccc3)c(-c3ccccc3)o2)cc1 | 67* | x | 0.3 | 0.1 | 86* | 0.026
CN(C1=C(N2CCCCC2)C(=O)c2ccccc2C1=O)c1ccccc1 | 95* | x | 0.1 | 0.1 | 90* | 1.3
O=C1N2CCSC2=NC1(Nc1nccs1)C(F)(F)F (configuration not stated) | -7 | -0.39 | 1.1 | 1.1 | -7 | 0.055
CCOC(=O)CNC(=O)Nc1nnc(-c2ccc(OCC)cc2)o1 | -4 | 0.06 | 1 | 1.2 | -17 | 0.027
CSc1ccccc1NS(=O)(=O)c1ccc2c(c1)OCCO2 | 79* | 0.55 | 0.2 | 2.7* | -170 | 0.037
Cc1c(Cl)cccc1N(CC(=O)NC1CCCCC1)S(C)(=O)=O | 28 | -0.41 | 0.7 | 0.3 | 70* | x
O=C(CSCC(=O)c1ccccc1)Nc1ccccc1Cl | 68* | x | 0.3 | 1 | 1 | -1.3
CCOC(=O)C1=C(C)OC(N)=C(C#N)C1c1ccc(O)c(OC)c1 (configuration not stated) | 49 | x | 0.5 | 0.7 | 33 | 1.3
C=CCOc1ccc(CNc2nn[nH]n2)cc1OC | 81* | x | 0.2 | 0.8 | 18 | x
COCCNS(=O)(=O)c1ccc(-c2ccc(C)cc2)cc1 | 74* | x | 0.3 | 0.1 | 93* | 0.02
CCCCN(CCCC)CCNC(=O)Cc1nc2c(c(=O)[nH]c(=O)n2C)n1C | 1 | 0.53 | 1 | 1 | 0 | -0.31
COc1ccc(NC(=O)CSc2nnc(Cc3cccs3)n2-c2ccc(C)cc2)cc1 | 73* | x | 0.3 | 0.5 | 51* | 1.4
CC(C)(C)C(=O)NC1CCN(S(=O)(=O)c2ccc(C(F)(F)F)cc2)CC1 | 76* | x | 0.2 | 1 | -3 | 0.1
COc1cccc(NC(=O)COC(=O)c2cc(S(=O)(=O)N3CCOCC3)ccc2C)c1 | 23 | x | 0.8 | 0.7 | 34 | 0.36
CCOC(=O)c1c(CN2CCOCC2)n(-c2ccccc2)c2cc(Br)c(OC)cc12 | 52* | x | 0.5 | 0.2 | 78* | 0.26
Cn1c(SCC(=O)Nc2ccccc2F)nnc1-c1cc2ccccc2o1 | 16 | x | 0.8 | 0.8 | 17 | -0.85
Cc1cc(Cl)cc(Br)c1OCCCCn1cncn1 | 98* | -0.65 | 0 | 0.3 | 73* | 0.18
Cc1cc(C(=O)Nc2c(C)nn(Cc3ccccc3Cl)c2C)no1 | 13 | 0.26 | 0.9 | 0.7 | 32 | 0.073
Cc1ccc(-c2nnn(CC(=O)NC3CCCc4ccccc43)n2)cc1 (configuration not stated) | 29 | x | 0.7 | 0.8 | 16 | x
CCOP(=O)(c1ccc(N(C)C)cc1)C(O)c1ccccc1OC (configuration not stated) | 34 | 0.47 | 0.7 | 1.2 | -19 | 0.0087
Cc1ccc2sc(-c3ccc(NC(=O)c4cc(-n5cnnc5)ccc4Cl)cc3)nc2c1 | 29 | x | 0.7 | 0.9 | 14 | 0.0012
Cn1c(SCC(=O)Nc2ccc3c(c2)OCO3)nnc1-c1cnccn1 | 17 | -0.26 | 0.8 | 1 | -4 | 0.59
SMILES | CYP2C19 inhib | D1 allo mod | CYP2C19 act | CYP2C9 activ | CYP2C9 inhib | hDAT+cocaine
COC(=O)c1cn(NC(=O)c2ccc(F)cc2)c(=O)c2ccccc12 | 13 | x | 0.9 | 0.7 | 26 | 1.1
O=C(c1ccccc1)N1CCN(C2CC3CCC2C3)CC1 (configuration not stated) | 82* | 0.95 | 0.2 | 0.8 | 21 | -1.2
Cc1ccnc(NC(=O)CCC2CCCCC2)c1 | 86* | -1.6 | 0.1 | 0.9 | 13 | -1
Cc1ccc(C)n1-c1sc2c(c1C#N)CCC(C)C2 (configuration not stated) | 6 | x | 0.9 | 0.9 | 7 | -1.2
FC(F)(F)c1cc(-c2ccccc2)nc(NC2CCCC2)n1 | 42 | x | 0.6 | 0.4 | 56* | 0.33
Cc1nc(C(C)(C)O)n(-c2ccccc2)n1 | 10 | -1.4 | 0.9 | 1 | 4 | 0.45
CCC(C)N1CC23C=CC(O2)C(C(=O)OCc2ccccc2)C3C1=O (configuration not stated) | -5 | x | 1.1 | 0.5 | 47 | -0.67
